POLK inh: inhibitors of human DNA polymerase kappa | 400,000 tested, 0.53% active | Q9UBT6 | Potency, µM (titrated, usually from 107 µM), most hits filed as inhibitors | purified Pol kappa, fluorescent DNA synthesis assay, 10 min
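Enzyme at 10 nM met test compounds for 15 min at room temperature. Substrate addition (50 nM final) began the reaction, which was monitored by fluorescence at 0 and 10 min.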
GLS inh: blocks human kidney-isoform glutaminase activity. O94925. GLS enzymatic activity, qHTS titration. Potency, µM (doses to about 45.5 µM), usual class: inhibitors. 410,000 tested, 0.21% active. AID 624170
Target sequence (O94925 whole entry, looked up, canonical isoform): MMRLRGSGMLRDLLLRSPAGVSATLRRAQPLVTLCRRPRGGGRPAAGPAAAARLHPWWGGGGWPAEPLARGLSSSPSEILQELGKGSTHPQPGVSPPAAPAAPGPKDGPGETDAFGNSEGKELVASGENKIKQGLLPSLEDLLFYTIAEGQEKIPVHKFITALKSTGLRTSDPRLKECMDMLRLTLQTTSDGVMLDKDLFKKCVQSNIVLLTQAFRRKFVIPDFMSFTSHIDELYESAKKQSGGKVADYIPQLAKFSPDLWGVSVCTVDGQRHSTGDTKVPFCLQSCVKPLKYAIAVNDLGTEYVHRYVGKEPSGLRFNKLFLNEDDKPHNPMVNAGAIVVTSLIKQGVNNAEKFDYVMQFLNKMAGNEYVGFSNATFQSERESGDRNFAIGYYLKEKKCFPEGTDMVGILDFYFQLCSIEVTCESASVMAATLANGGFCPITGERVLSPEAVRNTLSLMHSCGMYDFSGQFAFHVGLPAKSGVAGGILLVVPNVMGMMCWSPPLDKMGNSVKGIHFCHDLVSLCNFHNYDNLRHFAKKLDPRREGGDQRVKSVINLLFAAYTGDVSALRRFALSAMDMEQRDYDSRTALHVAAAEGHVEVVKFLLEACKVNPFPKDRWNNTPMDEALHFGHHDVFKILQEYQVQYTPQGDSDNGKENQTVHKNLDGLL
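Assay buffer: 45 mM KH2PO4 pH 8.2, 0.02% Tween-20. hKGA acts on L-glutamine (1 mM solution added); product glutamate is reported by an oxidase/peroxidase Amplex Red coupling, with fluorescence taken at baseline and 30 min.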
POLB inh: inhibitors of human DNA polymerase beta; P06746; AID 485314; Pol beta primer extension/strand displacement, fluorescence kinetic; Potency, µM (doses to about 114 µM), hits mostly inhibitors; 340,000 tested, 1.3% active
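Curves were derived by four-parameter Hill fits of normalized qHTS data. The kinetic fluorescent primer-extension read was taken at 0 and 10 min after 50 nM substrate, following a 15 min room-temperature preincubation of 10 nM enzyme with compounds.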
KAT2A inh: inhibitors of human GCN5L2 histone acetyltransferase; GCN5L2 HAT assay, ThioGlo1 CoA-SH fluorescence; Q92830; Potency, µM (doses to about 58.9 µM), hits mostly inhibitors; 390,000 tested, 0.21% active; AID 504327
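Preincubate 20nM GCN5L2 with compound 15 min, RT → add 50uM ThioGlo1 + 75uM H3(1-25) + 70uM acetyl-CoA → read fluorescence 0 and 20 min. Primary qHTS; fluorescent artifacts likely.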
Pol eta inh: DNA polymerase eta (human) inhibition; Q9Y253; recombinant Pol eta, fluorescent DNA replication assay; Potency, µM (top dose mostly 114 µM), usual class: inhibitors; 390,000 tested, 1.2% active
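Fluorescent replication assay: 50 nM final substrate added after a 15 min room-temperature compound preincubation with 10 nM enzyme. Signal taken at 0 min and again at 10 min.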
POLI inh: blocks human DNA polymerase iota activity; Q9UNA4; 390,000 tested, 1% active; Pol iota fluorescent replication assay, 10 min; AID 588590; Potency, µM (highest dose often 115 µM), actives largely listed as inhibitors
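Pol iota at 10 nM preincubated 15 min with compounds at room temperature; reaction started with fluorescent substrate, 50 nM final. Fluorescence read kinetically at 0 and 10 min; buffer-only wells as negative control.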
Numbers stand for hits; ! = not confirmed by another sample. This is a sample that favours compounds with a hit; in the whole collection about 2.4% have one here. Calls come from the whole dose curve; as a rule, active = well fitted inhibition curve with a large enough effect; inconclusive = small, poorly fitted or top-dose-only effect, or another doubt; inactive = no such curve, though single readings can be large or run the other way.

How did COc1ccc(C)cc1-n1nnc(S(=O)(=O)c2ccc(C)cc2)c1C do in these assays?
POLK inh: inactive; GLS inh: inactive; POLB inh: inactive; KAT2A inh: inactive; Pol eta inh: inactive; POLI inh: inactive

How did CCOc1cc(/C=N/N=C2/NC(=O)C(CC(=O)O)S2)ccc1OCc1ccccc1Cl (stereo unspecified) do in these assays?
POLK inh: inactive; GLS inh: inactive; POLB inh: 28µM; KAT2A inh: inactive; Pol eta inh: inconclusive; POLI inh: inactive

How did C#CCOCCOCCOCCNc1nc(N2CCN(C(=O)[C@H](Cc3ccc(O)cc3)n3cc([C@@H](N)C(C)CC)nn3)CC2)nc(N2CCN(C(=O)[C@H](Cc3cc4ccccc4[nH]3)n3cc([C@@H](N)Cc4ccc(O)cc4)nn3)CC2)n1 (stereo partly specified) do in these assays?
POLB inh: inactive; KAT2A inh: inactive

What do the screens show for `COc1ccc(Cl)cc1NC(=O)CCS(=O)(=O)c1cccc2nonc12`?
POLK inh: inactive; GLS inh: inactive; POLB inh: inactive; KAT2A inh: inactive; Pol eta inh: inactive; POLI inh: inactive

How did CCc1ccc(OCC(=O)Nc2ccc(-c3nc4ccccc4o3)c(O)c2)cc1 do in these assays?
POLK inh: inactive; GLS inh: inactive; POLB inh: 2.2µM; KAT2A inh: inactive; Pol eta inh: inconclusive; POLI inh: inactive

What do the screens show for `COc1cc(C(c2c(C)[nH][nH]c2=O)c2c(C)[nH][nH]c2=O)cc(Cl)c1O`?
POLK inh: inactive; GLS inh: inactive; POLB inh: inactive; KAT2A inh: inactive; Pol eta inh: inactive; POLI inh: inactive

Results for Cc1ccc(S(=O)(=O)NN2C(=O)/C(=C/c3ccc(F)cc3)SC2=S)cc1 ?
POLK inh: inactive; GLS inh: inactive; POLB inh: inactive; KAT2A inh: inactive; Pol eta inh: inconclusive; POLI inh: inactive

Results for O=C(CSc1ccccc1)Nc1ccc(-c2nc3ccccc3[nH]2)cc1 ?
POLK inh: inconclusive; GLS inh: inactive; POLB inh: 7.08µM; KAT2A inh: inconclusive; Pol eta inh: inconclusive; POLI inh: inconclusive

Results for COc1ccc(/C=C/C(=O)O)cc1S(=O)(=O)N1CCCC1 ?
POLK inh: inactive; GLS inh: inactive; POLB inh: inconclusive; KAT2A inh: inactive; Pol eta inh: 17.8µM; POLI inh: inactive

How did Cc1[nH]n(-c2ccccc2)c(=O)c1CCO do in these assays?
POLK inh: inactive; GLS inh: inactive; POLB inh: inactive; KAT2A inh: inactive; Pol eta inh: inactive; POLI inh: inactive

What do the screens show for `CCOc1cc(CNc2ccc(O)cc2)ccc1OCc1ccc(Cl)cc1Cl`?
POLK inh: inactive; GLS inh: inactive; POLB inh: inconclusive; KAT2A inh: inactive; Pol eta inh: 18µM; POLI inh: 8.9µM

What do the screens show for `O=C(O)CCC(=O)N1CCc2cc(S(=O)(=O)N3CCN(c4ccc(F)cc4)CC3)ccc21`?
POLK inh: inactive; GLS inh: inactive; POLB inh: 22.4µM; KAT2A inh: inactive; Pol eta inh: inactive; POLI inh: inconclusive

Results for COc1cccc(-c2cc(C(=O)Nc3cnn(Cc4ccc(F)cc4)c3)no2)c1 ?
POLK inh: inactive; GLS inh: inactive; POLB inh: inactive; KAT2A inh: inactive; Pol eta inh: inactive; POLI inh: 100µM

What do the screens show for `NS(=O)(=O)c1cccc(C(=O)NC2CCSc3ccccc32)c1` (stereo unspecified)?
POLK inh: inactive; GLS inh: inactive; POLB inh: inactive; KAT2A inh: inactive; Pol eta inh: inactive; POLI inh: inactive

How did CCOc1ccc2nc(Cl)c(C3CC(c4ccc(C)cc4)=NN3C(=O)CCCC(=O)O)cc2c1 (stereo unspecified) do in these assays?
POLK inh: inactive; GLS inh: inactive; POLB inh: 22.4µM; KAT2A inh: inactive; Pol eta inh: inconclusive; POLI inh: inactive

What do the screens show for `CCOc1cc(N2CCOCC2)c(OCC)cc1NC(=O)COc1ncnc2ccccc12`?
POLK inh: inactive; GLS inh: inactive; POLB inh: inactive; KAT2A inh: inactive; Pol eta inh: inactive; POLI inh: inactive
